Results on 42 sequences are retold here after publication PMC7819943, “Rice protein-binding microarrays: a tool to detect cis-acting elements near promoter regions in rice”.

Over roughly 68,000 sequences, “fluorescence intensity (a.u.)” has its median near 9,100; the highest 2% begin near 16,000. Shown is part of a subset that was picked to be rich in the highest values.

Chain of OsWRKY34 (Q0JBA9 entry or part of it): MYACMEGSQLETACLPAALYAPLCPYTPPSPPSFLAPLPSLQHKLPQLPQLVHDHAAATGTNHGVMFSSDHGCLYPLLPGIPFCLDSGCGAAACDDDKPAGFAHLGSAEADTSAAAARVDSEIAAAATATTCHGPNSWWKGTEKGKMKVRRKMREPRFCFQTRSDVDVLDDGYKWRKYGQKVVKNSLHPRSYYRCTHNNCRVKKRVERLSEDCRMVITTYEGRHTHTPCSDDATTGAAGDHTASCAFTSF

This test deals with OsWRKY34 (Oryza sativa, UniProt Q0JBA9 1-250). Nature of the test: protein-binding microarray (RPBM); PBS, 2% BSA, 51.3 ng/ul salmon testes DNA, 50 uM zinc acetate, 200 nM TF, 25 C, 1 h; high values mean tight binding. The following applies: protein: recombinant; tags: N-terminal polyhistidine and DsRed monomer fusion (pET32a); label: CyDye5-dUTP incorporated in the synthesized complementary strand; 3' TTTTT single-stranded linker to array surface; dsDNA, one strand shown. Summed up:
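Per-feature fluorescence intensity (arbitrary units), read on an Axon 4000B scanner, is the binding signal. Transcription factors carrying an N-terminal polyhistidine tag and DsRed fusion were expressed in E. coli BL21-CodonPlus and purified on Ni–NTA. A custom Agilent array, made double-stranded by primer extension with Cy5-dUTP and blocked with 2% BSA, was incubated with 200 nM protein in PBS, 2% BSA, salmon testes DNA and 50 µM zinc acetate at 25 °C for 1 h and then washed.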
As for “AGATTTTGGGTGTGTTTGGTTGCTTGCATTGTTTTAGTCTCGGAGTCACCTAGTGCAG”, the binding signal is 9320 fluorescence intensity (a.u.). Take “CTTTGCTTGGTTGCTTGTGTTGTGTGCTGTGCTGTGCAGTCGGAGTCACCTAGTGCAG”: the binding signal is 8220 fluorescence intensity (a.u.). In the case of “GCTAGCTGCTGTCTTGTGTTGTGTTGTGTTGTGTGGCATGCGGAGTCACCTAGTGCAG” it was 8220 fluorescence intensity (a.u.); in that of “TTTTTTTTTTTTGTTGGGCTTGTGACTTGTGGGGTGTGCACGGAGTCACCTAGTGCAG”, 11600 fluorescence intensity (a.u.). In the case of “GGGGCTGCTTGGGCTTGTGTTGTTTTTTTGGCAGATGCATCGGAGTCACCTAGTGCAG” it was 19100 fluorescence intensity (a.u.); in that of “AATTTTTTTTGGGGTTGCTGCTGTTTTTTTTGTGGAGGTTCGGAGTCACCTAGTGCAG”, 9450 fluorescence intensity (a.u.); in that of “GTGTGTTGGAGCTGCCGGTGTGTGGGTGGGGTTATTTTTTCGGAGTCACCTAGTGCAG”, 25100 fluorescence intensity (a.u.). Consider “TCTTGGCGCTGTCGGTGTGTGGGTGGCGTTATATTTTTTTCGGAGTCACCTAGTGCAG”, for which the binding signal was 9900 fluorescence intensity (a.u.). Consider “TATACTTGTTGGCTGCTGCTTTGTGTGTGGTGTGTTGTTTCGGAGTCACCTAGTGCAG”, for which the binding signal was 10400 fluorescence intensity (a.u.).

On to “TGGGTTGGGATTTGTGCTTGTTTTTTTTTTTTGTGCGTGTCGGAGTCACCTAGTGCAG”, for which the binding signal is 16600 fluorescence intensity (a.u.). In the case of “AAGGGCAGAGGAGAGGAGTTGCAGTGTGGTGTGTGGCATGCGGAGTCACCTAGTGCAG” it was 8870 fluorescence intensity (a.u.). On to “AGAGCTTGTGTGGTGGTGGGGCATCAGTGTGTCAGTTGTGCGGAGTCACCTAGTGCAG”, for which the binding signal was 17100 fluorescence intensity (a.u.). As for “ACACTCAAACGACACTTCACGCATCTCTCCTGAAATCTTGCGGAGTCACCTAGTGCAG”, the binding signal is 8780 fluorescence intensity (a.u.). Consider “ACTTCAGATGTTTCTTGTTCCTACACTTCGCTGCTTCAGTCGGAGTCACCTAGTGCAG”, for which the binding signal is 11800 fluorescence intensity (a.u.). Consider “CTCCTCTCTCTCTCAGCTCACCACACCTCGAGTCGCCGCCCGGAGTCACCTAGTGCAG”, for which the binding signal is 8180 fluorescence intensity (a.u.).

As for “ACTGCTGTCTCCGCGTTACTCTACGCATGCATGCATGTATCGGAGTCACCTAGTGCAG”, the binding signal is 10000 fluorescence intensity (a.u.).

In the case of “GGTGAGTTCTTGATTTGGGCGTGGAGCTTTTTTTCTTGGTCGGAGTCACCTAGTGCAG”, the binding signal was 8170 fluorescence intensity (a.u.). In the case of “CTGCTGTGTTGCACATTTTTCTGCTCTGTATACCTATAATCGGAGTCACCTAGTGCAG” it was 12200 fluorescence intensity (a.u.); in that of “GTGGTTATTCAATTTGTTGCTTGTTTTTGTTTCAAGTTGGCGGAGTCACCTAGTGCAG”, 10700 fluorescence intensity (a.u.). Regarding “AGGGAGAGTGTGGGTGCGTGGGGCATATGGTGGTGCGGTGCGGAGTCACCTAGTGCAG”, the binding signal is 9950 fluorescence intensity (a.u.). With “CCCTTGGGTTGGGTTGTGTTGCTCCCTCTGCTGCATTAATCGGAGTCACCTAGTGCAG”, the binding signal is 18100 fluorescence intensity (a.u.). In the case of “TATATCATATGCGGGCGTGATCTATTGGGGCGGGGTGTGGCGGAGTCACCTAGTGCAG” it was 20000 fluorescence intensity (a.u.). In the case of “ATTCTGATTGGGTGTGGTTGGTTTGATTTTCTGTTAAGCACGGAGTCACCTAGTGCAG”, the binding signal is 11700 fluorescence intensity (a.u.).

Turning to “TGGGTGGGTGCGGCGTGGAGTGACGTGGCGGCGGGTGTGGCGGAGTCACCTAGTGCAG”, the binding signal was 8590 fluorescence intensity (a.u.). In the case of “GGTGGGTGTGTGCTTGTTTCGGCGTGTGATTTGGGCGGAGCGGAGTCACCTAGTGCAG” it was 16500 fluorescence intensity (a.u.); in that of “CCCTCCCCTCTGCTTCCGTTCCCTTGGGTTGGGTTGTGTTCGGAGTCACCTAGTGCAG”, 8480 fluorescence intensity (a.u.). Regarding “GGGGTGGACTGGGGTGTTTGGCTGCGTGAGTGCGGAGCGGCGGAGTCACCTAGTGCAG”, the binding signal is 8920 fluorescence intensity (a.u.). Next, “TATTCGATTTTGGGTGGTGGTTGTTAAGTTGGCATTTGCACGGAGTCACCTAGTGCAG”: 18300 fluorescence intensity (a.u.). Next, “AATTAACATCACCAATCAGCAATCACCAACCTTGTCATCTCGGAGTCACCTAGTGCAG”: 8970 fluorescence intensity (a.u.); “CGCGCCGGGTGGCGTTGGTGTTGGCGCCGGGGAGGGTCAGCGGAGTCACCTAGTGCAG”: 9140 fluorescence intensity (a.u.). For “CCAGTGGTGGAGTGGAGTGGTGGTGGGGAGACGTGAGGAGCGGAGTCACCTAGTGCAG”, the binding signal was 8630 fluorescence intensity (a.u.). Next, “AGTGTTCTAGACTTACGGGTTACGGTTTTTTTTGTTAGAGCGGAGTCACCTAGTGCAG”: 8090 fluorescence intensity (a.u.); “GGAGCGATGACGTTCTATACCTTCGGCCTTCGTTTGACCGCGGAGTCACCTAGTGCAG”: 10600 fluorescence intensity (a.u.); “TTTGGGGCGCGGGTGGGTGGCTGGGTGCGCGTCGATCGTGCGGAGTCACCTAGTGCAG”: 10900 fluorescence intensity (a.u.). In the case of “GTAGGGGTGGTGGATTTTTTTTTATTTGCTGAGATGATTTCGGAGTCACCTAGTGCAG” it was 20600 fluorescence intensity (a.u.); in that of “ATGAACTTAGTTGTTTTTTTTTGGGTTTTACTTGCATAATCGGAGTCACCTAGTGCAG”, 8220 fluorescence intensity (a.u.). Next, “GGGATATATCCTTTGACCGGTCAAACCTCGCGACTTCTTCCGGAGTCACCTAGTGCAG”: 18800 fluorescence intensity (a.u.). On to “TTGGTCTCTCCTCGTCGCTGGGGTTCTTTGTTCTTGTAGTCGGAGTCACCTAGTGCAG”, for which the binding signal was 10000 fluorescence intensity (a.u.). “AAAAAGAGTTCTCTTCTTCACTTCTACTCTTCACAACTTTCGGAGTCACCTAGTGCAG”: the binding signal is 9410 fluorescence intensity (a.u.).

Take “CTTTCCTGCACCTCCACTTTATTTAGTTCATTAATTGAATCGGAGTCACCTAGTGCAG”: the binding signal was 8660 fluorescence intensity (a.u.). In the case of “TTTTCTCCTTTCGCGTTGCGTCCGCGATCCGATCGATCGACGGAGTCACCTAGTGCAG” it was 9560 fluorescence intensity (a.u.). In the case of “GTACTCCCTCCGTTTCGAAATATTTAACACCGTTGACTTTCGGAGTCACCTAGTGCAG”, the binding signal is 17400 fluorescence intensity (a.u.).
